Source: PubChem BioAssay
Several values for one entry are separate records, joined by “and”; a condition that tells them apart may be missing. Equal entries are not always repeated. Activity calls are given as the source filed them.

Target: NADPH oxidase 2 (Homo sapiens) (UniProt P04839)
Test: NOX2-dependent H2O2 signal modulators, primary screen, NOX inhibitor project, cell-based, HEK293-NOX2, PMA-stimulated, Amplex Red fluorescence (AID 1159); note: test concentration not given here
Details: 45 min, higher = more signal, called active from +8 up or from −8 down

Chain of NADPH oxidase 2 (Homo sapiens) (P04839 whole entry, looked up): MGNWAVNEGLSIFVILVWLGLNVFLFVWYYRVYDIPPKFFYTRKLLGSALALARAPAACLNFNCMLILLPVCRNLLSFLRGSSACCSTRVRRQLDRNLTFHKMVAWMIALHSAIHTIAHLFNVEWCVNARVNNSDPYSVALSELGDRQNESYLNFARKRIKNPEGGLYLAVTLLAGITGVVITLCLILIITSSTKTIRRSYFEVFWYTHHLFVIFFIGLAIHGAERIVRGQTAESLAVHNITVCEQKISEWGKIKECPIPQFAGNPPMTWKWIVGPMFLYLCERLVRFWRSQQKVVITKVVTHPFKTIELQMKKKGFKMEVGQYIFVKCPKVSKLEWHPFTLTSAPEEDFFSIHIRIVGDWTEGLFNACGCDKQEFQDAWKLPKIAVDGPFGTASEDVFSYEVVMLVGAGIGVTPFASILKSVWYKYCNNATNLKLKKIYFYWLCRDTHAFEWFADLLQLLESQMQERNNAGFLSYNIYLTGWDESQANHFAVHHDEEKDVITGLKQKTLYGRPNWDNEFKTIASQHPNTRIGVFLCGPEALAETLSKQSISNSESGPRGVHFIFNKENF

z-score, inactive:
C=CCN(C(=O)C1N(c2c(Cl)cccc2CO)C(=O)C2C(C(=O)O)C3C=CC21O3)C(C)(C)C (stereo not given) 0.961 and 0.116
O=C1C[C@]2(c3ccc([N+](=O)[O-])cc3)C(=O)N(Cc3ccccc3)c3cc(CO)ccc3[C@H]2N1C1CCCCC1 0.139 and 1.55
C[C@@H](ON=C1[C@H]2CCn3c(=O)n(-c4ccccc4)c(=O)n3[C@H]2[C@H](O)[C@@H]2O[C@H]12)c1cn([C@H](CO)Cc2ccccc2)nn1 -0.622
C=CCN(CCCC)C(=O)C1N(C(C)(C)CO)C(=O)C2C(C(=O)O)C3C=CC21O3 (stereo not given) 0.209 and 0.495
COC(=O)[C@@]1(Cc2ccccc2)[C@H]2c3cc(C(=O)N(C)C)n(C[C@H](O)CO)c3C[C@H]2CN1C(=O)c1ccccc1 -0.0779 and 0.104
C[C@@H]1CN2[C@@H](CC[C@@H](C)[C@@H]2c2ccc(Br)cc2)C(=O)O1 1.55 and -0.12
COC(=O)C1=C(C)N(Cc2ccccc2)[C@]23O[C@](C(=O)OC)(C(=O)N2[C@@H]1c1ccccc1)[C@@H](C(=O)OC)[C@H]3C(=O)OC 1.8 and -0.506
C=CCN(Cc1ccccc1)C(=O)C1N(c2ccc(CCO)cc2)C(=O)C2C(C(=O)O)C3C=CC21O3 (stereo not given) 0.819 and 0.498
CCOC(=O)C[C@H]1[C@H](OC(=O)c2ccccc2-c2ccccc2)[C@@H](NC(=O)Cc2ccc(OC)cc2)c2cc(OCCCO)ccc2N1C(=O)c1ccc2ccccc2n1 -0.488 and 1.54
CC(C)CCN1CCc2nc(-c3ccccc3)c3c(c2C1)CO[C@@H](C)C3 1.12
CCOC(=O)[C@@H]1CC=C2CC1C(=O)N1CCC[C@@H]1[C@H]2O[Si](C)(C)C(C)(C)C (stereo not given in full) -0.0861 and -0.161
COC(=O)[C@@]1(Cc2ccc(OC)cc2)[C@H]2c3cc(C(=O)N(C)C)n(Cc4ccc(O)c(OC)c4)c3C[C@H]2CN1C(=O)c1ccccc1 -1.99 and 0.285
CO[C@H]1COC(=O)CC=C[C@H](C)[C@H](OC)COC(=O)[C@@H](C)COC(=O)CC=C[C@@H]1C 0.282 and 1.16
CCOC(=O)C[C@H]1[C@H](OC(=O)c2ccccc2-c2ccccc2)[C@@H](NC(=O)c2ccccc2)c2cc(OCCCO)ccc2N1C(=O)c1ccc2ccccc2n1 -0.556 and -1.18
C=CCN(CCCC)C(=O)C1N(c2c(Cl)cccc2CO)C(=O)C2C(C(=O)O)C3C=CC21O3 (stereo not given) 0.6 and 0.353
